Screen size: about 310,000 compounds; about 14,000 (4.5%) showed an effect of 50% or more. The effect is printed as a negative number. Shown is part of a subset that was picked to be rich in strong results.
biological target: human ether-à-go-go-related gene (hERG) potassium channel (human, UniProt Q12809); test: primary screen, population patch clamp on CHO cells stably expressing hERG; higher = less effect of the substance
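Also: peak tail current of the secondary pulse compared with the same well before compound.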

Sequence of human ether-à-go-go-related gene (hERG) potassium channel (Q12809 whole entry, looked up): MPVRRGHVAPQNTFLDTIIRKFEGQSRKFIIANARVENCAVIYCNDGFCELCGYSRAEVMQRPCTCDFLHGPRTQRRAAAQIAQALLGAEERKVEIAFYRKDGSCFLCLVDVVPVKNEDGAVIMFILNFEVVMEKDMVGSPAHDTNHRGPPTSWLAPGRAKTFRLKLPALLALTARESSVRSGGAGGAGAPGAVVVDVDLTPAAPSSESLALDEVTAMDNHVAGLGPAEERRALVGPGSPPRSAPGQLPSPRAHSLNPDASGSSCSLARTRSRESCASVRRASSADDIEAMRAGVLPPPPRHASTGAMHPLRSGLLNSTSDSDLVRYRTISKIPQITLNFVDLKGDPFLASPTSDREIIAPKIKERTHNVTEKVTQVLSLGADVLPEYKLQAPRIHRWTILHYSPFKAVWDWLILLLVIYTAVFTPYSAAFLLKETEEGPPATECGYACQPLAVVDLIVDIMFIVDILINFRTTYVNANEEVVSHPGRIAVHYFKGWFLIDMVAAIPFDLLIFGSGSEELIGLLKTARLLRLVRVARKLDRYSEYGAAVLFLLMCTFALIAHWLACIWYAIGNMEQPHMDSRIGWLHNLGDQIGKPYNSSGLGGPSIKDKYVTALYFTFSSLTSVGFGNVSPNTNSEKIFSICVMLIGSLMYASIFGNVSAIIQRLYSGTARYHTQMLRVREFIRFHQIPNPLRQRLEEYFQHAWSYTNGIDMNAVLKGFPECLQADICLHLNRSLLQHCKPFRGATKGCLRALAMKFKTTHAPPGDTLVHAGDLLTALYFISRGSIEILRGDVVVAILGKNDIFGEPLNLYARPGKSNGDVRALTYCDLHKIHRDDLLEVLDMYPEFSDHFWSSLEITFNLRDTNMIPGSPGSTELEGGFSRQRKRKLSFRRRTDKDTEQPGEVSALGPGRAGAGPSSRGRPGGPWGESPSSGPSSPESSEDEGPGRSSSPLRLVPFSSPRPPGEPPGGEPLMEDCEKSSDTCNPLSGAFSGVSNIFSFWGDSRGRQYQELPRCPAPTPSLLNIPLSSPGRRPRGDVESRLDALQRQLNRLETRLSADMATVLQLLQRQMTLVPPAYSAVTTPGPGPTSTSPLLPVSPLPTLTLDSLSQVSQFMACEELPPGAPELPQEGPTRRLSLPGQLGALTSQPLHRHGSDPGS

Compound | hERG current change (%, negative = inhibition) at 10uM
COc1ccc(C(=O)CN2CCN(CCN3C(=O)c4cccc5cccc(c45)C3=O)CC2)cc1 | -26.5%
O=C(c1cccs1)N1CCC(c2nc3ccccc3s2)CC1 | -57.2%
O=C(Nc1ccccc1Oc1cccnc1)C1CCCN(C/C=C/c2ccccc2)C1 (stereo not drawn) | -76.9%
O=C(c1cccnc1)N1CCC(Oc2ccc(C(=O)N3CCCC(O)C3)cc2)CC1 (stereo not drawn) | -0.912%
N#CC(C#N)=Cc1cccn1-c1ccc(C(=O)O)cc1 | 15.5%
CCN1C(=O)Nc2cccc3cccc1c23 | 1.65%
Cc1ccc(NC(=O)CCN2C(=O)C3CC=CCC3C2=O)cc1Cl (stereo not drawn) | -10.9%
CNC(=S)NNC(=O)c1cc(C(C)(C)C)nn1Cc1ccc(F)cc1 | 14.6%
CCn1c(C)nnc1SCC(=O)Nc1ccc(Cl)cc1 | 10.3%
O=C(CN1CCOCC1)Nc1ncc(Br)cc1Br | -20.3%
CCc1ccc(N(C(C)=O)C2C=CS(=O)(=O)C2)cc1 (stereo not drawn) | -6.3%
CC(C)(C)NC(=O)c1ccc2c3c(cccc13)CC2 | -51.4%
CCOCCCNC(=O)c1cc2cc3cc(OC)ccc3nc2o1 | -7.74%
Cc1cccc2cc(CN(CC3CCCO3)C(=O)c3cccnc3)c3nnnn3c12 (stereo not drawn) | -5.82%
CCCCn1nc(C(=O)NCC(=O)Nc2c(C)cccc2C)c2ccccc2c1=O | -68.9%
Nc1c(C(=O)NCCN2CCOCC2)c2nc3ccccc3nc2n1Cc1ccccc1 | 1.38%
Cc1nn(-c2ccc(C(=O)OC(C)C)cc2)c(C)c1[N+](=O)[O-] | 4.98%
CN(C)CCNC(=O)CN1C(=O)CSc2ccc(S(=O)(=O)N3CCCCC3)cc21 | 12.5%
CN(C(=O)c1cc(COc2ccc(F)c(F)c2)on1)C1CCOC1 (stereo not drawn) | -13.1%
COc1ccc(CCNC(=O)CCN2C(=O)[C@@H]3Cc4ccccc4CN3C2=O)cc1 | -28.3%
Cc1ccc(NC(=O)c2cc(S(=O)(=O)N3CCOCC3)cs2)cc1 | -8.31%

Compound | hERG current change (%, negative = inhibition) at 10uM
CCOc1ccc(C(=O)Nc2c(C(N)=O)oc3ccccc23)cc1 | 11.9%
CC(=O)Nc1ccc(CN2CCN(CCC(C)C)C(CCO)C2)cc1 (stereo not drawn) | 19.7%
CCOC(=O)CC(NC(=O)c1cc2cccc(OC)c2oc1=O)c1cccc([N+](=O)[O-])c1 (stereo not drawn) | -23%
COC(=O)C1=C(C(=O)OC)C(c2ccccc2O)c2sc(=O)[nH]c2S1 (stereo not drawn) | -55.9%
Cc1ccc(C)c(S(=O)(=O)NNC(=O)Nc2ccccc2Cl)c1 | 5.51%
CC(C)c1ccc(N=c2c([N+](=O)[O-])nn(-c3ccc4c(c3)OCCO4)n2O)cc1 | 1.98%
COc1ccc(CN2CCN(CCc3ccccc3)C(CCO)C2)c(O)c1 (stereo not drawn) | -71.7%
CCOc1ccc(CC(=O)OCc2cc(=O)n3cc(Br)ccc3n2)cc1 | -6.01%
CC(C)C[C@H](NC(=O)[C@H](Cc1ccccc1)n1c(=O)[nH]c2ccccc2c1=O)C(=O)N1CCC[C@H]1C(=O)O | 6.16%
CCNC(=S)NNC(=O)Cn1c(=O)c2c(ncn2CCOC)n(Cc2ccccc2)c1=O | 15.3%
CCc1ccc(N(CC(=O)Nc2ccccc2C(=O)N2CCCC2)S(C)(=O)=O)cc1 | -10.6%
Cc1ccc2[nH]c(=O)c(CN(CC3CCCO3)C(=S)Nc3ccccc3)cc2c1 (stereo not drawn) | -8.2%
O=C(OCCN=C1NS(=O)(=O)c2ccccc21)C1CC(=O)N(c2ccc(Cl)cc2)C1 (stereo not drawn) | -7.04%
CN(C)CCCOc1ccc(Cl)cc1Br.O=C(O)C(=O)O | -69.3%
COc1ccc(CCN(C)CCC(=O)Nc2c(C)cc(C)cc2C)cc1OC | -58.8%
O=c1c2cc(NC(=S)NC3CC3)ccc2nc2n1CCCCC2 | 0.786%
COC(C(=O)Nc1ccnn1C1CCN(Cc2ccc(Cl)s2)CC1)c1ccccc1 (stereo not drawn) | -5.29%
Cc1cc(F)ccc1N1CCC(N2CCN(C)C(CCO)C2)CC1 (stereo not drawn) | 22.1%
CN(C)/C=C(\C#N)S(=O)(=O)c1ccccc1 | 9.4%
O=C(CN1CCCC1)Nc1sc2c(c1C(=O)Nc1ccc(Br)cc1)CCC2 | -1.29%
Cc1cc(C)c2c(=O)[nH]c(SCC(=O)Nc3ccc(N(C)C)cc3)nc2n1 | -2.77%

Compound | hERG current change (%, negative = inhibition) at 10uM
CCN(CC)c1ccc(C(=O)OCC(=O)Nc2sccc2C#N)cc1 | 12.2%
COc1cccc(NC(=O)Cn2c(-c3cncs3)nc3ccccc32)c1 | -23.9%
Cc1ccc(CN2CCN(Cc3cn[nH]c3C3CCCCC3)CC2CCO)cc1 (stereo not drawn) | -62.9%
CCN(CC(=O)NCc1ccc(F)cc1)CC(=O)Nc1ccccc1-c1ccccc1 | -16%
COCCN(CCOC)CC(O)COC(c1ccccc1)c1ccccc1 (stereo not drawn) | -35.9%
Cc1cccc(CSCc2ccc(C(=O)NC3CCCC3)o2)c1 | -55.5%
O=C(CSc1nc2ccccc2c(=O)n1-c1ccccc1)NCc1ccco1 | -15.1%
Cc1ccc(C(=O)N/C(=C\c2cn(C)c3ccccc23)C(=O)NCCCN2CCOCC2)cc1 | 0.137%
Cc1cc(C)nc(SCC(=O)N/N=C/c2ccc3c(c2)OCO3)n1 | 8.05%
CCc1c(C)nc2ncnn2c1N1CCC(C(=O)Nc2cccc(C(C)=O)c2)CC1 | -22.6%
OC(COC(c1ccc(F)cc1)c1ccc(F)cc1)CN1CCc2ccccc2C1 (stereo not drawn) | -73.7%
CCCC(=O)Nc1ccc(NC(=O)c2ccccn2)cn1 | -8.57%
FC(F)(F)c1cnc(Sc2ncn[nH]2)c(Cl)c1 | 4.22%
COc1ccccc1NC(=O)CN1CCN(Cc2ccccc2)CC1 | -67.6%
COC(=O)c1c(C(=O)OC)c(-c2ccc(F)cc2)n2c1CS(=O)C2 (stereo not drawn) | 26.7%
COc1ccc(C(=O)N2CCN(Cc3cn[nH]c3-c3ccc(OC)cc3F)CC2)cc1 | -38.3%
Cc1cc(NC(=O)CCC(=O)N(CC(=O)NC2CCCC2)c2cccc(F)c2)no1 | -3.17%
O=C(CSc1nc(Nc2ccccc2)nc(N2CCOCC2)n1)Nc1ccc([N+](=O)[O-])cc1 | 9.65%
COc1ccc(N2CCN(C(=O)CN=C3NS(=O)(=O)C(c4ccc(C)cc4)=C3C)CC2)cc1 | -5.05%
COc1ccc(CCn2c(-c3ccco3)nc3nc4ccccc4nc32)cc1 | -3.77%
COc1ccccc1CC(=O)N1CCN(c2ccc([N+](=O)[O-])cc2)CC1 | -52%
